Measurements: PubChem BioAssay AID1347416 (National Center for Advancing Translational Sciences (NCATS), 2020)
Several values for one entry are separate records, joined by “and”; a condition that tells them apart may be missing. Identical values can stand only once. Screen size: about 4,100 compounds; about 1,600 (39%) were called active. Roughly 25% stayed inconclusive and do not appear here. The call rests on the fitted dose curve; in most records, active means well fitted inhibition curve with a large enough effect; inconclusive means small, poorly fitted or top-dose-only effect; inactive means no such curve, though single readings can be large or run the other way. Some of the results follow.

experiment: qHTS Validation assay for Inhibitors of Plasmodium falciparum Dd2 growth in vitro; further: nearly all actives have a fitted effect of over 70% in size; details: P. falciparum Dd2 in RBCs, SYBR Green growth, 72 h; series mostly up to 28.7 µM; activity change, negative = inhibition: at the top concentration
Source text: Malaria, a parasitic disease spread to humans through the bite of a Plasmodium infected Anopheles mosquito, continues to be a global health burden affecting millions of people, with an estimated 228 million cases and 405,000 deaths in 2018. Concerns about safety and limitations of current antimalarial treatments strongly emphasize the need to develop new therapeutic options. The scarce number of chemotypes and validated drug targets with efficacy against the liver stage, have hindered development of new antimalarials. To address this, a chemoprophylactic drug discovery effort was conducted through a combined phenotypic high-throughput asexual blood stage and liver stage screen, providing a robust foundation to identify liver-stage active lead chemotypes. Compounds were initially screened against Plasmodium falciparum Dd2 strain parasites using a in vitro SYBRGreen-1 based 72 hr proliferation assay to identify novel chemotypes to advance to liver stage assays. NIH/NCATS Early Translation Branch Assay Submitter (PI): Anton Simeonov Ph.D.
[…] Assay Protocol: PROTOCOL TABLE (as described by Inglese et al., 2007) SEQUENCE No. (e.g., 1, 2, 3, etc.); PARAMETER (e.g., Cells, Incubation, Reagent, etc.); VALUE; DESCRIPTION SEQUENCE, Parameter, Description 1; Reagent; 3 uL complete malaria growth medium, 1536 TC treated Black clear bottom plate 2; Controls; 23 nL positive control artesunate (300 nM final) to column 1; Neutral control DMSO to columns 2-4 3; Compound; 23 nL of compounds in dose response concentration (29 uM to 0.5 nM final) 4; Reagent; 5 uL malaria infected red blood cells (2.5% hematocrit final, 0.3% parasitemia 5; Time; 72 hours at 37C (5% O2, 5% CO2, 90% N2; 95% Rh) 6; Reagent; 2 uL lysis buffer/SYBRGreen-1, 25 sec shake immediately following dispense 7; Time; ~16 hours at 37C (5% O2, 5% CO2, 90% N2; 95% Rh) 8; Detector; EnVision (PerkinElmer) bottom read at 485/14nm excitation and 535/25 nm emission NOTES (numbers refer to sequence above): 1; Complete Malaria Growth Media: 1X RPMI-1640 w/L-glutamine, 5.5g/L Albumax II, 367 uM Hypoxanthine, 25 mM HEPES, 0.25% Sodium Bicarbonate, 35 uM Gentamicin sulfate 2; Controls were added using the Kalypsis Pintool (Wako USA) equipped with 1536 pinhead 3; Compounds were added in a 7-point, titration with a high final concentration of 29 uM by Pintool from seven inter-plate titrations of library plates and two DMSO control plates at the beginning and end (see Yasgar et al., 2008). 4; Red blood cells infected with Plasmodium falciparum Dd2 parasites were used. 6; Lysis buffer: 20 mM Tris-HCl, 10 mM EDTA, 0.16% Saponin, 1.6% Triton-X, 10X SYBR Green. REFERENCE: Inglese J, Shamu CE, Guy RK. 2007. Reporting data from high-throughput screening of small-molecule libraries. Nat Chem Biol. doi:10.1038/nchembio0807-438 Yasgar A, Shinn P, Jadhav A, Auld D, Michael S, Zheng W, Austin CP, Inglese J, Simeonov A. 2008. Compound Management for Quantitative High-Throughput Screening. J Lab Autom 13:79-89. doi:10.1016/j.jala.2007.12.004
On the % scale 0 is the no-effect control and ±100 the full control effect; potency means the concentration at half of the fitted maximal effect.

| SMILES | activity change, negative = inhibition | Potency |
| --- | --- | --- |
| COc1cc2c(cc1OCc1ccccc1)N([S+](=O)([O-])c1cccnc1)CC21CCN(C)CC1 |  | 10.6 µM (active) |
| Cc1ccc(CN2C3CCCC2CC(NC(=O)Nc2cccc(F)c2)C3)cc1 (configuration not stated) |  | 10.6 µM (active) |
| CN(C)CC1CSCCC1(O)c1ccccc1Cl (configuration not stated) |  | 5.96 µM (active) |
| Cc1nc2c(=O)n(C)c(=O)nc-2n(C)n1 |  | 0.422 µM (active) |
| COc1cc2c(cc1Oc1cccc(N(C)C)c1)NC(=O)C21CCN(c2cnccn2)CC1 |  | 1.5 µM (active) |
| CCOc1c(Cl)cc(CNC(C)C(O)c2ccccc2)cc1OC (configuration not stated) |  | 6.68 µM (active) |
| C[n+]1c2ccccc2nc2ccc(NCCO)cc21 |  | 1.19 µM (active) |
| FC(F)(F)CN1C2CCC1CN(c1nnc(Cl)c3ccccc13)C2 |  | 2.11 µM (active) |
| CCN(CC)C1=NC(=[N+](CC)CC)c2ccccc21 |  | 5.31 µM (active) |
| CCC1(OC(=O)CN)C(=O)OCc2c1cc1n(c2=O)Cc2cc3ccccc3nc2-1 (configuration not stated) |  | 6.68 µM (active) |
| Oc1ccc(C2NCc3ccccc3-n3cccc32)cc1Cl (configuration not stated) |  | 1.19 µM (active) and 1.5 µM (active) |
| Oc1c(Cl)cc(Cl)cc1CN1CCN(Cc2ccccc2)CC1 |  | 0.668 µM (active) |
| CCC(CC)c1cc([C@H]2CN3CC[C@H]2C[C@@H]3CNC(=O)NCc2ccccc2)nc(-c2ccncc2)n1 |  | 4.22 µM (active) |
| CCC(CC)c1cc([C@H]2CN3CC[C@H]2C[C@@H]3CNC(=O)c2ccccc2)nc(-c2ccncc2)n1 |  | 10.6 µM (active) |
| CCOC(=O)C1(c2ccccc2)CCN(CCC(C#N)(c2ccccc2)c2ccccc2)CC1 |  | 5.31 µM (active) |
| Cc1ccc(S(=O)(=O)NC[C@H]2C[C@@H]3CCN2C[C@@H]3CN2CCc3ccccc32)cc1 |  | 13.7 µM (active) |
| COc1ccc(CN2CCCC(C(=O)c3ccc(Cl)cc3)C2)c(O)c1 (configuration not stated) |  | 0.531 µM (active) |
| CCC(CC)c1cc([C@H]2CN3CC[C@H]2C[C@@H]3COC(=O)Nc2ccc(C(C)(C)C)cc2)nc(-c2ccncc2)n1 |  | 2.11 µM (active) |
| CCOc1cccc(CNCCc2c(C)[nH]c3ccc(OC(F)(F)F)cc23)c1O |  | 2.37 µM (active) |
| CC(C)CCNC(=O)c1cc(C(=O)c2cc(Br)ccc2O)cn(CCC(C)C)c1=O |  | 0.944 µM (active) |
| CCc1ccc(CN2CCN(Cc3cc(Br)ccc3O)CC2)cc1 |  | 2.11 µM (active) |
| CC(C)(C)c1ccc(O)c(CN2CCN(c3ccccc3)CC2)c1 |  | 1.5 µM (active) |
| COC(=O)C(C)Oc1cc(C)cc2oc(=O)c3c(c12)CCC3 (configuration not stated) | -27.6% (inactive) |  |
| CCC(CC)c1cc([C@H]2CN3CC[C@H]2C[C@@H]3CNS(=O)(=O)c2ccccc2C#N)nc(-c2ccncc2)n1 |  | 1.5 µM (active) |
| COc1cc2c(cc1OCc1ccccc1)N(C(=O)c1cc3ccccc3[nH]1)CC21CCN(C)CC1 |  | 0.944 µM (active) |
| COC(=O)C1=C(c2ccc(OC)c(OC)c2)C[C@@H]2CC[C@H]1N2C(=O)NCc1cccc2ccccc12 |  | 3.35 µM (active) |

| SMILES | activity change, negative = inhibition | Potency |
| --- | --- | --- |
| C[n+]1c(-c2ccccc2)cc(-c2ccc(Cl)cc2)cc1-c1ccccc1 |  | 6.68 µM (active) |
| Cc1c2ccncc2c(C)c2c1[nH]c1ccccc12 |  | 3.35 µM (active) |
| CCC(CC)c1cc([C@H]2CN3CC[C@H]2C[C@@H]3CNC(=O)Cc2cccs2)nc(-c2ccncc2)n1 |  | 2.99 µM (active) |
| COc1ccc(-c2cc([C@H]3CN4CC[C@H]3C[C@@H]4CNS(=O)(=O)c3ccc(Cl)cc3)n(C)n2)cc1OC |  | 2.99 µM (active) |
| COc1ccccc1N1CCN(Cc2cc(C)c(C)cc2O)CC1 |  | 0.376 µM (active) |
| CC(C)CCNC(=O)c1cc(C(=O)c2cc(F)ccc2O)cn(CCC(C)C)c1=O |  | 2.11 µM (active) |
| Cn1cc(C(=O)N2[C@H]3CC[C@@H]2c2cnc(-c4ccccc4)nc2C3)cn1 | 6.34% (inactive) |  |
| Cc1ccc(O)c(CN2CCN(c3ccccc3)CC2)c1 |  | 2.99 µM (active) |
| CC(NCc1ccc(Cl)cc1Cl)C(O)c1ccccc1 (configuration not stated) |  | 4.73 µM (active) |
| Oc1ccc(Cl)cc1CN1CCN(Cc2ccccc2)CC1 |  | 0.944 µM (active) |
| C#C[C@H]1CN2CC[C@H]1C[C@@H]2CNCc1cccc(Cl)c1 |  | 4.85 µM (active) |
| O=C(NC1CN2CCC1CC2)c1ccc(-c2ccc([N+](=O)[O-])cc2)o1 (configuration not stated) | 13.2% (inactive) |  |
| COc1cc(C2NCc3ccccc3-n3cccc32)ccc1O (configuration not stated) |  | 2.66 µM (active) |
| CN1Cc2ccccc2-n2ccnc2C12CCN(C(=O)c1cccc(C(F)(F)F)c1)CC2 | -8.82% (inactive) |  |
| CC(C)(C)CN1CCC2(COc3ccncc3S(=O)(=O)N2)C1 (configuration not stated) | 55.1% (inactive) |  |
| CCOc1ccc(CN(CCc2ccc3c(c2)OCO3)Cc2cc(OC)ccc2O)cc1 |  | 0.668 µM (active) |
| Cc1cc(O)c(CN2CC=C(c3ccccc3)CC2)cc1C(C)C |  | 0.335 µM (active) |
| Oc1cc2c(cc1CN1CCN(c3ccccc3)CC1)CCC2 |  | 3.35 µM (active) |
| Cn1nc(C2CCCCC2)cc1[C@H]1CN2CC[C@H]1C[C@@H]2CNC(=O)c1cccs1 |  | 13.7 µM (active) |
| Cc1ccc(C(=O)N2[C@H]3CC[C@@H]2c2cnc(-c4ccccc4)nc2C3)cn1 | -30.1% (inactive) |  |
| CC(C)[C@@]1(NC(=O)[C@@H]2C[C@@H]3c4cccc5[nH]cc(c45)C[C@H]3N(C)C2)O[C@@]2(O)[C@@H]3CCCN3C(=O)[C@H](Cc3ccccc3)N2C1=O |  | 2.37 µM (active) |
| CCC(CC)c1cc([C@H]2CN3CC[C@H]2C[C@@H]3CNC(=O)COc2ccccc2)nc(-c2ccncc2)n1 |  | 1.5 µM (active) |
| Clc1ccc(C(Cn2ccnc2)OCc2csc3c(Cl)cccc23)c(Cl)c1 (configuration not stated) |  | 2.37 µM (active) |
| COc1cc2c(cc1Oc1ccccc1)NC(=O)C21CCN(c2cnccn2)CC1 |  | 2.17 µM (active) |
| CCN1CC=C(c2c[nH]c3ccccc23)CC1 |  | 4.22 µM (active) |
| Oc1ccc(Br)cc1CN1CCN(c2ccccc2)CC1 |  | 2.11 µM (active) |
